The source of these data is PubChem BioAssay AID651821 (The Scripps Research Institute Molecular Screening Center, 2012).

Screen size: about 370,000 compounds; about 4,700 (1.3%) were called active. What follows is part of a selection rich in actives, with near analogues and random picks from the rest. A number with no mark means an inactive call.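 How the source made its calls: active means inhibition above the plate cutoff, the mean of all test compounds on that plate plus 3 SD (cut at about 35% in these data); inactive means the rest.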

The experiment is described as follows: small molecules binding CAG repeat RNA – biochemical, fluorescence, primary screen (AID 651821).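 Further: 0% = DMSO alone and 100% = 100 µM mitoxantrone as full dye displacement; higher means more dye released from RNA so lower well fluorescence.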 To be noted: r(CAG) RNA repeat, TO-PRO-1 dye displacement fluorescence; at 3 µM; hits give high values.
The inhibition is the change of the read-out against control, counted positive when it falls. As to `CCOc1ccc(-n2c(SCC(=O)Nc3cc(C)c(NC(=O)c4ccccc4)cc3OC)nnc2-c2cccs2)cc1`, the inhibition is 10.2%. On to `C=CCn1c(=S)[nH]c2scc(-c3ccco3)c2c1=O`, for which the inhibition was 51.7% (active). For `Cc1cc(N2CCN(C(=O)OC(C)(C)C)C[C@H]2C)ccc1N1CCN(Cc2ccccc2)[C@H](C)C1` the value was 0.53%; for `Cn1c(SCC(=O)Nc2nccs2)nnc1-c1cccnc1`, 3.4%; for `N[C@@H](Cc1ccccc1)C(=O)N1CCC[C@@H]1C(=O)N1CCC2CCN(S(=O)(=O)c3ccccc3)CC21` (stereo partly drawn), 0.99%.

On to `O=C(Nc1nonc1-c1ccc(Cl)cc1)c1ccco1`, for which the inhibition is -0.35%. In the case of `O=C(Nc1cccc(Cl)c1)Nc1ccccc1NS(=O)(=O)c1cccs1` it was 48.5% (active); in that of `COC(=O)C[C@@H]1CC[C@@H]2[C@@H](COc3ccc(NC(=O)Nc4ccc(F)c(F)c4)cc3C(=O)N2C)O1`, 3.67%. In the case of `CC(=O)O[C@H]1CC[C@@]2(C)[C@@H](CC[C@@H]3[C@@H]2CC[C@]2(C)[C@@H](C(C)(C)O)C[C@@H]32)C1` it was 5.36%; in that of `O=C(CCC1CCCN(Cc2ccc(O)c(Cl)c2)C1)NCc1ccccc1F` (stereo not drawn), -2.68%; in that of `COc1ccc(OC)c(NC(=O)CSc2nc(-c3ccccc3)cc(=O)[nH]2)c1`, 37.5% (active). For `CCOC(=O)[C@@]12CN(C(=O)OC(C)(C)C)CC=C1N(Cc1ccc(OC)cc1)C(=O)[C@H]2CC(=O)NCc1ccc(OC)c(OC)c1` the value was 1.18%; for `COc1ccc(NS(=O)(=O)c2cc(NC(=O)COc3ccccc3F)ccc2OC)cc1`, 4.34%. Regarding `CC(C)(C)c1ccc(S(=O)(=O)NCC2CCN(C(=O)C(=O)c3cc4ccccc4o3)CC2)cc1`, the inhibition was 9.84%. Consider `CCOC(=O)CSc1nncc2ccc(OC)c(OC)c12`, for which the inhibition was -1.96%. In the case of `CC1(C)OC(=O)C2=C(CC(CCc3ccccc3)OC2c2ccc(Cl)cc2)O1` (stereo not drawn), the inhibition was 3.44%.

Regarding `O=C(NCc1cccs1)C1CCN(S(=O)(=O)c2ccccc2[N+](=O)[O-])CC1`, the inhibition was 7.31%. With `O=C(Nc1ccccc1)N1CCN(Cc2nc3ccccc3c(=O)[nH]2)CC1`, the inhibition was -0.05%.

On to `CCc1c(C)sc(NC(=O)c2cccs2)c1C(N)=O`, for which the inhibition is 5.17%. In the case of `COC(=O)[C@]12C[C@H](CC(=O)NCc3ccccc3)C(=O)N(Cc3ccccc3)C1=C[C@H](COCc1ccccc1)O[C@@H]2C` it was 8.61%.

In the case of `CCOC(=O)/C=C/c1ccccc1O`, the inhibition is 0.7%. In the case of `Cc1ccc(C2=CCN(C)C(=O)N2c2ccc(Cl)cc2)cc1` it was 6.97%.

In the case of `O=C(N[C@H](C(=O)N1CCC[C@H]1C(=O)NCCc1ccccc1Cl)c1ccccc1)c1ccccc1`, the inhibition is 3.45%. In the case of `CCCc1ccc(OCC(=O)NNC(=S)NC(=O)c2ccco2)cc1` it was 36.2% (active); in that of `CN(C)CC(=O)N[C@@H]1C[C@@H]2O[C@H](CO)CC[C@@H]2O[C@@H]1CCc1ccc(C#Cc2ccccc2)cc1`, 2.31%; in that of `Cc1ccccc1Nc1nc(N)nc(COC(=O)CCC(=O)c2ccc(F)cc2)n1`, 0.17%. For `COc1cccc(NC(=O)COC(=O)c2ccc3ccccc3n2)c1` the value was 7.26%; for `O=C1NC(=O)C2C1C(c1ccc([N+](=O)[O-])cc1)=NN2Cc1ccccc1` (stereo not drawn), 10.9%; for `Cc1ccc(C)c(Cn2nnc3c(=O)[nH]c(C(=O)Nc4ccc(F)cc4)nc32)c1`, 60.2% (active). For `CCN(CC)CCn1c2c(c(SCC(=O)Nc3nc4ccccc4s3)nc1=O)CCCC2` the value was -6.14%. Turning to `COc1ccc(CC(N)c2csc(NC(=O)Nc3ccc(C(C)C)cc3)n2)cc1` (stereo not drawn), the inhibition was 30.9%. For `CC(c1ccc(N)cc1)c1cn(C)c2ccccc12` (stereo not drawn) the value was 7.15%. In the case of `COC(=O)C1=C(C)N(Cc2ccc(F)cc2)C(=S)NC1c1cccc(Cl)c1` (stereo not drawn) it was 3.4%. In the case of `COc1cccc(-c2cc(CNC(=O)[C@@H](Cc3ccccc3)NC(=O)[C@H]3O[C@@H](n4cnc(C(N)=O)n4)[C@H](O)[C@@H]3O)no2)c1` it was 6.53%; in that of `COc1cccc(CNC(=O)CNS(=O)(=O)c2ccc3nc(C)sc3c2)c1OC`, 0.91%; in that of `Cc1ccc(S(=O)(=O)N[C@H](CO)C(C)C)cc1`, 2.22%. Regarding `CC(C)c1ccc(CC(=O)N2CCC2(C)C(=O)NS(=O)(=O)c2ccc(C(C)(C)C)cc2)cc1` (stereo not drawn), the inhibition is 71% (active). For the molecule `Nc1ncnc2c1ncn2C1OC(CO)CC1O` (stereo not drawn), the inhibition was 0.74%. For `Cc1ccc([C@@H]2CC=C(C(=O)O)[C@H](c3cccc(Cl)c3)N2S(=O)(=O)c2ccc(C)cc2)cc1` the value was 77.2% (active); for `COc1cccc(CN(C)CC(=O)Nc2sc3c(c2C#N)CCC3)c1`, -1.59%; for `COc1ccccc1OC(C)C(=O)Nc1ccc(S(=O)(=O)Nc2nccs2)cc1` (stereo not drawn), 19.7%. In the case of `O=C(COc1ccccc1Cl)Nn1cnnc1` it was 2.37%; in that of `O=C(Nc1ccc(S(=O)(=O)Nc2nccs2)cc1)c1cccc(S(=O)(=O)N2CCOCC2)c1`, 34.7% (active); in that of `CCN(CC(=O)Nc1c(F)cccc1F)C(=O)CN1c2cccc3cccc(c23)S1(=O)=O`, -4.19%. With `CCOc1ccc(NC(=O)C(C)N2C(=O)c3ccccc3C2=O)cc1` (stereo not drawn), the inhibition is -4.17%. For `CC(c1c[nH]c2ccccc12)c1c(-c2ccccc2)n(C)c2ccccc12` (stereo not drawn) the value was 8.54%; for `COc1ccc(COC(=O)NC(C(=O)O)c2ccccc2)cc1` (stereo not drawn), 41.2% (active); for `Cc1ccc(Cc2nnc(SCC(=O)Nc3ccc(C)cc3C)[nH]c2=O)cc1`, 10.1%. `COc1ccc(-c2csc3ncnc(Oc4ccc5c(C)cc(=O)oc5c4)c23)cc1`: the inhibition is 0.56%.

Take `COc1ccc(-c2cc(C(=O)NC(Cc3c[nH]c4ccccc34)C(=O)O)c(C)o2)cc1OC` (stereo not drawn): the inhibition is 53.8% (active).

On to `O=C(O)c1ccc(N/N=C/c2cn(-c3ccccc3)nc2-c2cccs2)cc1`, for which the inhibition is 70.5% (active). Consider `CCCCNC(=O)C[C@@H]1C(=O)N(CCc2ccc(Cl)cc2)C2=CCCC[C@]21C(=O)OCC`, for which the inhibition is 0.46%. On to `COC(=O)C1=C(C)N(Cc2cccc(C(F)(F)F)c2)C(=NCc2cccc(C(F)(F)F)c2)NC1c1ccccc1C(F)(F)F` (stereo not drawn), for which the inhibition was 1.52%.
